Results as given in PubChem BioAssay AID1159580 (chemical genetic matrix, 2015).
In all, about 5,500 compounds went through this assay and about 2,000 (36%) were called active. Another 18% or so got no clear call; they are omitted. No stated cut-off is given here; in the data, active means normalized growth mostly below about 0.91 (no sharp cut-off); inconclusive means no clear call, values can overlap the other calls; inactive means mostly above about 0.92. The list shows a part of the results.

Assay: chemical genetic growth profiling, strain panel (AID 1159580);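 further: tested at 20 µM; growth read once vehicle control cultures reached saturation at 30 °C; 1 = growth at the plate median or of vehicle wells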
Settings: S. cerevisiae deletion strains, growth OD
[1] = locus YJR075W, strain HOC1, stronger effect = lower value
[2] = locus YMR307W, strain GAS1, stronger effect = lower value

Measured: normalized growth

COc1cc2nc(N(C)CCCNC(=O)C3CCCO3)nc(N)c2cc1OC (centres undefined)
inactive: locus YAL021C, strain ccr4, stronger effect = lower value 1.02 | locus YAL026C, strain drs2, stronger effect = lower value 1 | locus YAL030W, strain snc1, stronger effect = lower value 0.979 | locus YBL061C, strain skt5, stronger effect = lower value 0.986 | locus YBR009C, strain hhf1, stronger effect = lower value 1.01 | locus YBR021W, strain FUR4, stronger effect = lower value 0.994 | locus YBR023C, strain chs3, stronger effect = lower value 0.997 | locus YBR171W, strain sec66, stronger effect = lower value 0.988 | locus YBR229C, strain ROT2, stronger effect = lower value 1 | locus YBR231C, strain swc5, stronger effect = lower value 0.998 | locus YBR279W, strain paf1, stronger effect = lower value 0.993 | locus YCL011C, strain gbp2, stronger effect = lower value 0.993 | locus YCL016C, strain dcc1, stronger effect = lower value 1 | locus YCL029C, strain bik1, stronger effect = lower value 1.02 | locus YCL061C, strain MRC1, stronger effect = lower value 0.996 | locus YCL069W, strain vba3, stronger effect = lower value 0.993 | locus YCR088W, strain abp1, stronger effect = lower value 0.986 | locus YDL005C, strain med2, stronger effect = lower value 1 | locus YDL035C, strain GPR1, stronger effect = lower value 1.03 | locus YDL040C, strain nat1, stronger effect = lower value 0.993 | locus YDL074C, strain BRE1, stronger effect = lower value 1.03 | locus YDL101C, strain DUN1, stronger effect = lower value 1.01 | locus YDL185W, strain tfp1, stronger effect = lower value 1.02 | locus YDL192W, strain arf1, stronger effect = lower value 1.01 | locus YDR001C, strain nth1, stronger effect = lower value 0.997 | locus YDR069C, strain doa4, stronger effect = lower value 0.991 | locus YDR101C, strain arx1, stronger effect = lower value 1.01 | locus YDR137W, strain rgp1, stronger effect = lower value 1 | locus YDR159W, strain sac3, stronger effect = lower value 1.03 | locus YDR162C, strain NBP2, stronger effect = lower value 1.03 | locus YDR195W, strain ref2 0.972 | locus YDR297W, strain sur2, stronger effect = lower value 1 | locus YDR318W, strain mcm21, stronger effect = lower value 1.02 | locus YDR334W, strain swr1, stronger effect = lower value 0.999 | locus YDR335W, strain msn5, stronger effect = lower value 1 | locus YDR388W, stronger effect = lower value 0.999 | locus YDR392W, strain spt3, stronger effect = lower value 1.01 | locus YDR502C, strain sam2, stronger effect = lower value 1 | locus YEL003W, strain gim4, stronger effect = lower value 1 | locus YEL037C, strain rad23, stronger effect = lower value 0.998 | locus YEL061C, strain CIN8 (second series), stronger effect = lower value 0.986 | locus YEL061C, strain CIN8, stronger effect = lower value 1.01 | locus YER015W, strain faa2, stronger effect = lower value 0.995 | locus YER016W, strain bim1, stronger effect = lower value 0.998 | locus YER110C, stronger effect = lower value 1 | locus YER111C, strain swi4, stronger effect = lower value 0.987 | locus YER155C, strain BEM2 (second series), stronger effect = lower value 0.999 | locus YER155C, strain BEM2, stronger effect = lower value 0.998 | locus YER167W, strain BCK2, stronger effect = lower value 1.01 | locus YFR010W, strain ubp6, stronger effect = lower value 0.992 | locus YGL078C, strain dbp3, stronger effect = lower value 1 | locus YGL086W, strain mad1, stronger effect = lower value 1.01 | locus YGL167C, strain pmr1, stronger effect = lower value 0.995 | locus YGL173C, strain kem1, stronger effect = lower value 0.994 | locus YGL227W, strain vid30, stronger effect = lower value 0.986 | locus YGL240W, strain doc1, stronger effect = lower value 0.987 | locus YGL248W, strain PDE1, stronger effect = lower value 1.01 | locus YGL253W, strain hxk2, stronger effect = lower value 0.992 | locus YGR135W, strain pre9, stronger effect = lower value 0.998 | locus YGR252W, strain gcn5, stronger effect = lower value 0.95 | locus YHR013C, strain ard1, stronger effect = lower value 0.999 | locus YHR027C, strain rpn1, stronger effect = lower value 0.997 | locus YHR030C, strain SLT2, stronger effect = lower value 1.03 | locus YHR079C, strain IRE1 (second series), stronger effect = lower value 0.997 | locus YHR094C, strain hxt1, stronger effect = lower value 1 | locus YHR129C, strain ARP1, stronger effect = lower value 1.01 | locus YHR142W, strain chs7, stronger effect = lower value 0.979 | locus YHR200W, strain rpn10, stronger effect = lower value 1.01 | locus YIL066C, strain RNR3, stronger effect = lower value 1.04 | locus YIL073C, strain SPO22, stronger effect = lower value 1.03 | locus YIL125W, strain kgd1, stronger effect = lower value 1.01 | locus YIR030C, strain dcg1, stronger effect = lower value 0.995 | locus YJL092W, strain hpr5, stronger effect = lower value 0.995 | locus YJL095W, strain BCK1 (second series), stronger effect = lower value 0.994 | locus YJL095W, strain BCK1, stronger effect = lower value 1.03 | locus YJL115W, strain asf1, stronger effect = lower value 1 | locus YJL129C, strain trk1, stronger effect = lower value 1 | locus YJL134W, strain LCB3, stronger effect = lower value 1.02 | locus YJL154C, strain vps35, stronger effect = lower value 0.993 | locus YJL164C, strain tpk1, stronger effect = lower value 1 | locus YJL166W, strain qcr8, stronger effect = lower value 0.985 | locus YJL168C, strain set2, stronger effect = lower value 0.994 | locus YJL187C, strain SWE1 (second series), stronger effect = lower value 1.02 | locus YJL187C, strain SWE1, stronger effect = lower value 0.999 | locus YJR043C, strain POL32, stronger effect = lower value 1.03 | [1] 1.01 | locus YKL009W, strain mrt4, stronger effect = lower value 1.01 | locus YKL068W, stronger effect = lower value 1.01 | locus YKL085W, strain MDH1 (second series), stronger effect = lower value 1.02 | locus YKL085W, strain MDH1, stronger effect = lower value 1.02 | locus YKL190W, strain CNB1, stronger effect = lower value 1.03 | locus YKR001C, strain vps1, stronger effect = lower value 1.01 | locus YKR026C, strain gcn3, stronger effect = lower value 0.995 | locus YKR091W, strain srl3, stronger effect = lower value 0.995 | locus YLL001W, strain dnm1, stronger effect = lower value 0.99 | locus YLL026W, stronger effect = lower value 0.992 | locus YLL041C, strain sdh2, stronger effect = lower value 0.998 | locus YLR027C, strain aat2, stronger effect = lower value 0.991 | locus YLR039C, strain RIC1, stronger effect = lower value 1.07 | locus YLR058C, strain SHM2, stronger effect = lower value 1.02 | locus YLR102C, strain apc9, stronger effect = lower value 1.01 | locus YLR221C, strain rsa3, stronger effect = lower value 0.998 | locus YLR258W, strain gsy2, stronger effect = lower value 0.994 | locus YLR262C, strain YPT6 (second series), stronger effect = lower value 0.981 | locus YLR262C, strain YPT6, stronger effect = lower value 1.07 | locus YLR268W, strain sec22, stronger effect = lower value 0.99 | locus YLR320W, strain mms22, stronger effect = lower value 1 | locus YLR330W, strain CHS5, stronger effect = lower value 1.02 | locus YLR342W, strain FKS1 (second series), stronger effect = lower value 1.03 | locus YLR342W, strain FKS1, stronger effect = lower value 0.995 | locus YLR357W, strain rsc2, stronger effect = lower value 0.984 | locus YLR370C, strain arc18, stronger effect = lower value 1.01 | locus YLR371W, strain rom2, stronger effect = lower value 1.02 | locus YLR384C, strain iki3, stronger effect = lower value 0.988 | locus YLR418C, strain cdc73, stronger effect = lower value 0.995 | locus YML016C, strain PPZ1, stronger effect = lower value 1.01 | locus YML032C, strain rad52, stronger effect = lower value 1 | locus YML120C, strain ndi1, stronger effect = lower value 0.998 | locus YML124C, strain tub3, stronger effect = lower value 0.997 | locus YMR058W, strain fet3, stronger effect = lower value 0.996 | locus YMR078C, strain ctf18, stronger effect = lower value 0.998 | locus YMR125W, strain sto1, stronger effect = lower value 0.995 | locus YMR129W, stronger effect = lower value 0.987 | locus YMR205C, strain PFK2, stronger effect = lower value 0.993 | locus YMR223W, strain ubp8, stronger effect = lower value 1.03 | locus YMR231W, strain pep5, stronger effect = lower value 1 | [2] 1.02 | locus YNL067W, strain RPL9B, stronger effect = lower value 1.02 | locus YNL071W, strain lat1, stronger effect = lower value 1 | locus YNL209W, strain ssb2, stronger effect = lower value 0.996 | locus YNL233W, strain BNI4, stronger effect = lower value 1.02 | locus YNL248C, strain rpa49, stronger effect = lower value 0.982 | locus YNL250W, strain rad50, stronger effect = lower value 1.04 | locus YNL271C, strain bni1, stronger effect = lower value 1 | locus YNL298W, strain CLA4, stronger effect = lower value 1 | locus YNL307C, strain MCK1, stronger effect = lower value 1 | locus YNL322C, strain KRE1 (second series), stronger effect = lower value 0.985 | locus YNR049C, strain mso1, stronger effect = lower value 0.994 | locus YNR052C, strain pop2, stronger effect = lower value 0.995 | locus YOL012C, strain htz1 0.863 | locus YOL147C, strain pex11, stronger effect = lower value 1.01 | locus YOR001W, strain rrp6, stronger effect = lower value 1 | locus YOR061W, strain CKA2, stronger effect = lower value 1.02 | locus YOR069W, strain VPS5, stronger effect = lower value 1 | locus YOR070C, strain gyp1, stronger effect = lower value 0.998 | locus YOR080W, strain dia2, stronger effect = lower value 0.983 | locus YOR083W, strain WHI5, stronger effect = lower value 1 | locus YOR106W, strain vam3, stronger effect = lower value 1.01 | locus YOR136W, strain idh2, stronger effect = lower value 1 | locus YOR144C, strain elg1, stronger effect = lower value 0.999 | locus YOR184W, strain ser1, stronger effect = lower value 1.03 | locus YOR265W, strain rbl2, stronger effect = lower value 0.988 | locus YOR270C, strain vph1, stronger effect = lower value 1.03 | locus YOR290C, strain snf2, stronger effect = lower value 1.03 | locus YOR316C, strain cot1, stronger effect = lower value 0.999 | locus YPL051W, strain arl3, stronger effect = lower value 0.997 | locus YPL078C, strain atp4, stronger effect = lower value 0.988 | locus YPL106C, strain sse1, stronger effect = lower value 0.991 | locus YPL240C, strain hsp82, stronger effect = lower value 0.974 | locus YPL241C, strain CIN2, stronger effect = lower value 1.01 | locus YPR119W, strain clb2, stronger effect = lower value 0.991 | locus YPR141C, strain kar3, stronger effect = lower value 1.01 | locus YPR163C, strain tif3, stronger effect = lower value 1 | locus YPR167C, strain met16, stronger effect = lower value 1 | strain wtn01, stronger effect = lower value 0.998

CC[C@@H]1C=C/C=C/C[C@H](C)[C@@H](O)[C@](C)(O)C(=O)[C@H](C)[C@@H](O)[C@H](C)C(=O)[C@H](C)[C@@H](O)[C@H](C)/C=C/C(=O)O[C@H]2[C@@H](C)[C@@H](CC1)O[C@@]1(CC[C@@H](C)[C@@H](CC(C)O)O1)[C@@H]2C (some centres undefined)
inactive: locus YAL040C, strain CLN3, stronger effect = lower value 0.989 | locus YCL061C, strain MRC1 (second series), stronger effect = lower value 1.01 | locus YDR150W, strain NUM1, stronger effect = lower value 1 | locus YDR363W, strain ESC2, stronger effect = lower value 0.961 | locus YER002W, strain NOP16, stronger effect = lower value 0.945 | [1] 0.973 | locus YMR263W, strain SAP30, stronger effect = lower value 1.02 | locus YNL128W, strain TEP1, stronger effect = lower value 0.96 | locus YNL175C, strain NOP13, stronger effect = lower value 0.969 | locus YNL197C, strain WHI3, stronger effect = lower value 0.99 | locus YNL224C, strain SQS1, stronger effect = lower value 0.993 | locus YOR083W, strain WHI5 (second series), stronger effect = lower value 0.971 | locus YPL055C, strain LGE1, stronger effect = lower value 0.936
active: [2] 0.911
